Pf growth 96h – inhibits malaria parasite growth, 96 h. P. falciparum luciferase reporter growth, 96 h. 6.9% of 320,000 active. Potency, µM (titrated, usually from 28.7 µM), without a hit: at the top dose activity change, negative = inhibition, most hits filed as inhibitors; active = well fitted inhibition curve with a large enough effect; inconclusive = small, poorly fitted or top-dose-only effect, or another doubt; inactive = no such curve, though single readings can be large or run the other way; also: % is scaled to controls: 0 for no effect and ±100 for the full control effect
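Infected RBCs, 2% Hct / 0.05% parasitemia final; luciferase-reporter P. falciparum; cpd 96 h, 37 C, 5% CO2; luciferase detection reagent; luminescence.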
RE007 growth inh – less growth of the S. pombe RE007 Vpr strain; S. pombe RE007 Vpr strain, BacTiter-Glo ATP luminescence, 24 h; Potency, µM (highest dose often 92.2 µM), for inactives: top-dose activity change, negative = less growth, hits mostly inhibitors; 0.21% of 360,000 active; active = well fitted falling curve with a large enough effect; inconclusive = small, poorly fitted or top-dose-only effect; inactive = no such curve, though single readings can be large or run the other way; also: % is scaled to controls: 0 for no effect and ±100 for the full control effect; nearly all actives have a fitted effect of over 50% in size
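Fission yeast RE007 carrying one integrated HIV-1 vpr copy, seeded at OD 0.01 in PMG+AL medium with 23 nL pinned compound. Grown 24 h at 30 degrees; viability read by BacTiter-Glo luminescence after 5 min.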
Pf growth 48h – inhibits P. falciparum growth in the first generation, 48 h; 5.9% of 310,000 active; P. falciparum luciferase growth in erythrocytes, 48 h; Potency, µM (doses to about 28.7 µM), for the others: at the top dose activity change, negative = inhibition, hits mostly inhibitors; active = well fitted inhibition curve with a large enough effect; inconclusive = small, poorly fitted or top-dose-only effect, or another doubt; inactive = no such curve, though single readings can be large or run the other way; also: % is scaled to controls: 0 for no effect and ±100 for the full control effect
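Read-out is firefly luciferase luminescence from an integrated reporter in P. falciparum, so falling signal marks reduced parasite growth. Infected erythrocytes were at 2% hematocrit and 0.1% parasitemia (final) in Albumax-supplemented RPMI 1640.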
SARS PLP yeast – inhibitors of SARS-CoV papain-like protease in yeast | S. cerevisiae expressing SARS-CoV PLpro, growth rescue | Potency, µM (top dose mostly 32.9 µM), inactives show at the highest dose activity, positive = growth rescue, most hits filed as activators | 0.19% of 330,000 active; also: 0% is about no effect; nearly all actives have a fitted effect of over 55% in size
NS1 inh – influenza NS1 inhibition; AID 2326; 0.4% of 270,000 active; Potency, µM (doses to about 46.1 µM), inactives show top-dose activity, positive = more growth; also: actives are rising curves; nearly all actives have a fitted effect of over 50% in size
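Growth recovery, yeast-based: influenza A NS1 expressed in S. cerevisiae causes slow growth, and suppressors are detected by OD600. The parent strain without NS1 is used as positive control.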
Numbers without * were called inactive; ? = inconclusive; · = no result given. A selection: hits, their analogues and other compounds. The true share with any hit is near 9.5%. Unless noted, calls follow the shape of the full dose curve. Potency is read from the fitted curve at half-maximal effect.

SMILES	Pf growth 96h	RE007 growth inh	Pf growth 48h	SARS PLP yeast	NS1 inh
Cc1ccc(S(=O)(=O)NCc2ccccc2)cc1C(=O)N1CCN(S(=O)(=O)c2ccccc2)CC1	?	-10%	?	-5%	·
O=C(O)[C@H]1[O][Sb][O][C@@H](C(=O)O)C1O (stereo partly specified)	·	·	·	·	-13%
O=C(c1ccc(OC2CCN(Cc3ccc(F)cc3)CC2)cc1)N1CCCC1	?	6%	?	3%	?
O=C(Nc1ccc(Cl)cc1F)C1CCCN(C2=NS(=O)(=O)c3ccccc32)C1 (stereo unspecified)	?	2%	-25%	4%	·
COc1cc2c(cc1OC)CN(CC(=O)Nc1ccccc1C(=O)NCc1ccccc1)CC2	2.9µM*	3%	17µM*	0%	5%
Cc1ccc(S(=O)(=O)N(C)/N=C2/C(=O)N(CC(=O)O)c3ccccc32)cc1	?	-12%	12%	1%	1%
Cc1ccc(OCCN2CCN(C(=O)CCC(=O)Nc3nnc(C)s3)CC2)cc1	?	-19%	-5%	4%	-5%
CCCCCCOC(=O)C[N+](C)(C)CCOC1CC2CCC1(C)C2(C)C (stereo unspecified)	0.74µM*	14%	1.7µM*	-18%	-3%
CC(C)C[C@H](NC(=O)c1[nH]cnc1C(=O)Nc1ccc(Cl)cc1)C(=O)OC(C)(C)C	13µM*	14%	13µM*	0%	16%
O=C(C1CC1)N(CCN(C(=O)C1CC1)c1ccccc1)c1ccccc1	-6%	16%	0.0026µM*	-3%	3%
Cc1ccc(C(=O)c2cc3c(cc2N)OCCO3)cc1	-26%	-11%	5%	2%	-3%
O=C1C(Cc2ccc(Br)cc2)SC(=Nc2ccccc2)N1c1ccccc1 (stereo unspecified)	?	13%	13µM*	-34%	42%
Cc1ccc2oc(=O)c(/C=C(\O)c3ccco3)nc2c1	?	-9%	?	-1%	0%
COc1ccc(CNS(=O)(=O)c2c(C(=O)N3CCCCCC3)c(C)n(C)c2C)cc1	3.3µM*	4%	-15%	4%	-10%
CCN(CC)S(=O)(=O)c1cc(NC(=O)c2cc(-c3ccccn3)nc3ccccc23)ccc1C	?	-8%	9.3µM*	-6%	23%
O=C(CCc1ccc(Oc2cc([N+](=O)[O-])cc([N+](=O)[O-])c2)cc1)N1CCCCCC1	?	12%	7.4µM*	-95%	-10%
COC(=O)c1ccc(CSc2nc3sc4c(c3c(=O)n2C)CCCC4)o1	?	-4%	10%	4%	-3%
CNc1ncnc2ccc(-c3c(C)noc3C)cc12	-17%	·	-2%	-1%	·
O=C(CSc1nn(-c2ccc(F)cc2)c(=S)s1)N1CCN(C(=O)c2ccco2)CC1	·	-1%	-14%	-2%	-1%
Cc1ccc(-c2nnn(CC(=O)N(c3ccc(F)cc3)C(C(=O)NC3CCCC3)c3ccncc3)n2)o1 (stereo unspecified)	?	5%	23%	2%	0%
CCOC(=O)N1CCC(N2C(=O)c3ccc(C(=O)NCc4ccco4)cc3C2=O)CC1	12µM*	-1%	13%	1%	-26%
CCOC1=C2[C@H](c3ccccc3F)N(S(=O)(=O)c3ccc(C)cc3)C[C@H]2n2c(=O)n(-c3ccccc3)c(=O)n2C1	·	1%	·	·	·
COc1ccc2nc(SC(C(=O)c3ccccc3)c3ccccc3)nc(C)c2c1 (stereo unspecified)	13µM*	13%	?	11%	?
CC(=O)N1N=C(c2cccc(NS(C)(=O)=O)c2)CC1c1ccc2c(c1)OCO2 (stereo unspecified)	-87%	8%	26%	8%	7%
COc1ccc(NC(=O)c2cc(-c3ccccn3)nc3ccccc23)cc1S(=O)(=O)N(C)C	-25%	24%	?	-1%	·
SMILES	Pf growth 96h	RE007 growth inh	Pf growth 48h	SARS PLP yeast	NS1 inh
CN1C(=O)N(C)C2(c3ccccc3)Nn3c(s/c(=C/c4ccco4)c3=O)=NC12c1ccccc1 (stereo unspecified)	128%	2%	12µM*	0%	?
Cc1cc(NC(=O)CCC(=O)N(c2ccc(F)cc2)C(C(=O)NC2CCCC2)c2ccccc2)no1 (stereo unspecified)	?	-7%	?	-1%	15%
CC(=O)N1N=C(c2ccccc2)CC1c1ccccc1 (stereo unspecified)	?	-12%	3%	-5%	-21%
C=C1SC(=Nc2ccccc2Cl)N(C(=O)c2sc3ccccc3c2Cl)C12CCCCC2	?	·	5.9µM*	-1%	-2%
O=C(NCCCN1CCOCC1)c1ccc2c(c1)N(Cc1cccc(Cl)c1)C(=O)c1ccccc1S2=O (stereo unspecified)	-7%	19%	12µM*	3%	-8%
Cc1cccc(OCC(O)Cn2c(=N)n(Cc3ccccc3)c3ccccc32)c1 (stereo unspecified)	5.2µM*	-1%	5.9µM*	-1%	2%
Cc1cc(NC(=O)CCC(=O)N(c2ccccc2)C(C(=O)NC2CCCC2)c2ccc(F)cc2)no1 (stereo unspecified)	?	6%	-14%	-4%	-4%
O=C(COC(=O)CSc1ccc(Cl)cc1)NCCc1ccccc1	2%	36%	23%	-2%	·
COc1ccc(-c2cc(C(F)F)n3ncc(C(=O)N4CCN5CCCC5C4)c3n2)cc1 (stereo unspecified)	9.3µM*	10%	?	2%	-3%
Cc1ccc(-n2cc(CN(C)CCc3cn[nH]c3)c(-c3cccc(C)c3)n2)cc1	3%	30%	?	1%	1%
COc1ccc(-n2nc([N+](=O)[O-])c(=NCc3ccc4c(c3)OCO4)n2O)cc1	7.4µM*	-25%	243%	-6%	-2%
CCN(CC)S(=O)(=O)c1ccc2[nH]cc(C(=O)NCCN3CCCCC3C)c(=O)c2c1 (stereo unspecified)	·	-8%	4.1µM*	-1%	-4%
Cc1nn2c(NCc3ccccn3)cc(C(C)(C)C)nc2c1-c1ccccc1	2.9µM*	29%	4.7µM*	-2%	-4%
Cn1c(SCC(=O)NC2CCCc3ccccc32)nnc1C1CC1 (stereo unspecified)	14%	2%	?	-6%	·
COc1ccccc1NS(=O)(=O)c1cccc(NC(=O)CCNC(=O)c2ccccc2OC)c1	12µM*	-16%	9.3µM*	0%	·
CCOC(=O)c1c(S(=O)(=O)NCC(=O)Nc2cc(C)ccc2OC)c(C)n(C)c1C	9.3µM*	5%	-9%	-2%	0%
CCCCn1c(SCCN2CCCCC2)nc2c1c(=O)n(C)c(=O)n2C	·	-17%	·	·	·
CCOc1cc(N2CCOCC2)c(OCC)cc1NC(=O)CCS(=O)(=O)c1ccc(Cl)cc1	7.4µM*	-4%	?	2%	-2%
CC(=O)Oc1c(Br)cc(N(C(C)=O)S(=O)(=O)c2ccccc2)c2ccccc12	?	2%	3.3µM*	-8%	-9%
Cc1cc(C)nc(NN=C(c2ccccc2)c2ccccc2)n1	13µM*	-16%	?	-23%	-34%
